Here are results for 17 compounds from PubChem BioAssay.

A number with no mark means an inactive call. The rule behind the calls is not given here.

This experiment deals with Pantothenate synthetase (Mycobacterium tuberculosis (strain ATCC 25618 / H37Rv)) (UniProt P9WIL5). Description: Recombinant Mtb pantothenate synthetase (PanC) inhibitors, coupled enzyme, confirmatory (AID 375).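 Note: 0% = full reaction with vehicle and 100% = no enzyme background.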 Conditions: coupled enzyme assay; at 10 µM, stronger effect = higher value.
Sequence of Pantothenate synthetase (Mycobacterium tuberculosis (strain ATCC 25618 / H37Rv)) (P9WIL5 whole entry, looked up): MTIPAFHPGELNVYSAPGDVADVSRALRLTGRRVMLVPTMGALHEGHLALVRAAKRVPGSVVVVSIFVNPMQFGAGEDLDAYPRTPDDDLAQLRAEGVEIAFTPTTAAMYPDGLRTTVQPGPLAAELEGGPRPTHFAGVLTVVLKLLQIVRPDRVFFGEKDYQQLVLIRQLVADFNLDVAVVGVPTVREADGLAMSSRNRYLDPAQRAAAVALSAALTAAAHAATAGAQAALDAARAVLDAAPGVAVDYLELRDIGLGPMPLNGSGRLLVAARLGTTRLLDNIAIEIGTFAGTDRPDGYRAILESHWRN
The term inhibition denotes the change of the read-out against control, counted positive when it falls. In the case of `COC(=O)CN1C(=O)C(O)(CC(=O)c2ccc(Cl)cc2)c2ccccc21` (configuration not stated), the inhibition was 0%. The result for `CCc1nn(CC(=O)N2CCN(Cc3ccc4c(c3)OCO4)CC2)c(=O)c2cc3occc3n12` reads 5%; that for `O=C(Cn1c(SCC(=O)N2CCCc3ccccc32)nc2ccccc21)N1CCCC1`, 0%; that for `Nc1nc2n(n1)C(c1cccc(Br)c1)CC(c1ccc(F)cc1)N2` (configuration not stated), 0%. With `CN(C)c1cccc2c(S(=O)(=O)Nc3ccccn3)cccc12` the figure was 1%; with `CCOC(=O)c1[nH]c(C)c(C(=O)N(C)C)c1C`, 0%.

On to `CCOC(=O)N1CCC(O)(c2cc(C)c(C)cc2C)CC1`, for which the inhibition is 3%.

For the compound `O=C(Nc1ccc(F)cc1)c1cccc2c1C(=O)N(Cc1ccccn1)C2`, the inhibition is 0%. With `Cc1cc(=O)n2nc(N3CCCC(C(=O)N4CCc5ccccc54)C3)sc2n1` (configuration not stated) the figure was 4%; with `O=C(Cn1cc2c(n1)CCCCC2)N1CCc2ccccc21`, 0%; with `CCn1c(SCC(=O)Nc2ccccc2N2CCCCC2)nc2c1c(=O)n(C)c(=O)n2C`, 2%. The result for `COc1cc(-c2nn3c(-c4cccnc4)nnc3s2)cc(OC)c1OC` reads 6%; that for `COC(=O)CN(c1ccc(F)cc1)S(=O)(=O)c1ccccc1`, 0%; that for `CC1CCN(C(=O)CSCC(=O)Nc2nc(-c3cccs3)cs2)CC1`, 0%.

Consider `CCOc1cccc(-n2nnnc2-c2ccc(OC)cc2)c1`, for which the inhibition was 9%.

Turning to `COc1cc(Br)cc(/C=N/c2ncn[nH]2)c1O`, the inhibition is 5%. As to `CCOC(=O)c1cc2c(=O)n3ccccc3nc2n(CCCOC)c1=NC(=O)C(C)(C)C`, the inhibition was 4%.
